# PubChem BioAssay (EPA / NIEHS)
# Inconclusive results are not listed. Calls of active or inactive are those of the source. How the source made its calls: active means hit-call score of the fitted dose curve at least 0.9, where 1 is the maximum; inconclusive means response in the unintended direction; inactive means score below 0.9.
# Read-out: xenobiotic metabolism (CYP1A2), CYP1A2 (gene 1544)
# Assay: CLD_CYP1A2_6hr: CellzDirect (CLD) Gene Expression Assay for xenobiotic metabolism (CYP1A2) at 6 hours (AID 2283663);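 on AC50: potency is for induction meaning a rise in mRNA above DMSO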
# Experimental: CLD_6hr is a cell-based, multiplexed-readout assay that uses hepatocyte, a human liver primary cell, with measurements taken at 6 hours after chemical dosing in a 96-well plate.CLD_CYP1A2_6hr is one of 16 assay component(s) measured or calculated from the CLD_6hr assay. It is designed to make measurements of mRNA induction, a form of inducible reporter, as detected with chemiluminescence signals by Quantitative Nuclease Protection Assay (qNPA) technology.Data from the assay component CLD_CYP1A2_6hr was analyzed at the endpoint, CLD_CYP1A2_6hr, in the positive analysis fitting direction relative to DMSO as the negative control and baseline of activity. Using a type of inducible reporter, gain-of-signal activity can be used to understand changes in the reporter gene as they relate to the gene CYP1A2. Furthermore, this assay endpoint can be referred to as a primary readout. To generalize the intended target to other relatable targets, this assay endpoint is annotated to the cyp intended target family, where subfamily is xenobiotic metabolism.
# Human hepatocyte cultures were treated daily for two consecutive days with fresh dosing solutions containing appropriate concentrations of the 320 ToxCast chemicals (chemical identities were blinded to CellzDirect and other ToxCast collaborators), vehicle control (0.2% DMSO), and positive control inducers as summarized in Table 1. Due to the large number of treatment groups and chemicals examined, the ToxCast chemicals were divided into two groups (spanning two independent cultures of hepatocytes from separate donor preparations (Hu778: ToxCast plates 1 and 2; Hu776: ToxCast plates 3 and 4). Each preparation of human hepatocyte cultures was treated with respective vehicle control, medium only control, set of six positive controls/reference chemicals for the five hepatic receptor pathways, and a subset of eight of the ToxCast chemicals (indoxacarb, pyrithiobac-sodium, norflurazon, cyhalofop-butyl, methomyl, thiram, acetochlor, and propiconazole). These replicate data, coupled with internal replicates designed within the blinded ToxCast chemical library, provided additional data to evaluate interindividual differences between hepatocyte preparations and their potential impact on chemical profiles.Cell morphology and integrity were evaluated using phase-contrast microscopy as an indicator of hepatocyte cell health (Tyson & Green, 1987). Cultures for each treatment group (i.e., media, vehicle [0.2% DMSO], positive control inducers [multiple concentrations], and the ToxCast chemicals [multiple concentrations]) were observed and cell morphology was assessed relative to vehicle control cultures at each harvest time point (0, 6, 24, or 48 h). […] Images were evaluated at the conclusion of the study to assess changes in cell integrity and account for the effects of chemical exposure on uncharacteristic changes in concentration-dependent gene expression profiles. The results from these determinations of apparent cytotoxicity were annotated (yes/no) alongside the corresponding qNPA data for reference.At the conclusion of each treatment period, hepatocyte cultures (96-well) were washed with 1 volume of HBSS, lysed by addition of 25 ul ArrayPlate lysis buffer (HTG, Tucson, AZ), and 70 ul/well of Denaturation Oil, denatured by incubation at 95C for 10 min, and frozen at approximately -70C until analysis by nuclease protection assay (qNPA) (Roberts et al., 2007). For qNPA analysis, cell lysates were thawed at 50C for approximately 30 min, qNPA probes were added, and samples were incubated at 95C for 10 min to begin the detection process by denaturing the target RNA, dissociating the duplexes and secondary structure hybridization. At the conclusion of the hybridization period, S1 nuclease reagent was added to each sample to digest all nonprotected nucleotides at 50C for 60-90 min. […]
SMILES,outcome,AC50
CCOC(=O)COc1cc(-n2ncc(C(F)(F)F)c(C)c2=O)c(F)cc1Cl,inactive,–
COC(=O)c1ccc(I)cc1S(=O)(=O)NC(=O)Nc1nc(C)nc(OC)n1,inactive,–
N#CSCSc1nc2ccccc2s1,inactive,–
COC(=O)c1cccc(C)c1S(=O)(=O)NC(=O)Nc1nc(OCC(F)(F)F)nc(N(C)C)n1,–,5.98 µM (active)
COC(=O)c1ccccc1C(=O)O,inactive,–
Oc1ccc(C(c2ccc(O)cc2)C(Cl)(Cl)Cl)cc1,–,0.266 µM (active)
CCSC(=O)N(CC(C)C)CC(C)C,inactive,–
CCCCOC(=O)[C@@H](C)Oc1ccc(Oc2ccc(C(F)(F)F)cn2)cc1,inactive,–
S=C([S-])NCCNC(=S)[S-].[Mn+2],inactive,–
CCCN(CCC)c1c([N+](=O)[O-])cc(C(F)(F)F)c(N)c1[N+](=O)[O-],inactive,–
CCCCCOC(=O)COc1cc(N2C(=O)C3=C(CCCC3)C2=O)c(F)cc1Cl,inactive,–
CC(C)(C)[C@@H](O)[C@@H](Cc1ccc(Cl)cc1)n1cncn1,inactive,–
COc1c(Cl)ccc(Cl)c1C(=O)O,inactive,–
CCC(O)=C1C(=O)CC(C(=O)O)CC1=O (stereo not given),–,1.89 µM (active)
CC1(C)C(C=C(Cl)Cl)C1C(=O)OCc1cccc(Oc2ccccc2)c1 (stereo not given),inactive,–
CCNc1nc(N)nc(Cl)n1,inactive,–
CCCN(CCC)C(=O)SCC,inactive,–
CCOC(=O)[C@H](C)Oc1ccc(Oc2nc3ccc(Cl)cc3o2)cc1,inactive,–
CCC(C)OC(=O)N1CCCCC1CCO (stereo not given),inactive,–
COC(=O)c1c(Cl)nn(C)c1S(=O)(=O)NC(=O)Nc1nc(OC)cc(OC)n1,–,2.54 µM (active)

SMILES,outcome,AC50
c1ccc(Nc2ccccc2)cc1,inactive,–
CCOC(=O)C(C)Oc1ccc(Oc2nc3ccc(Cl)cc3o2)cc1 (stereo not given),inactive,–
COc1nc(C)nc(NC(=O)NS(=O)(=O)c2ccccc2OCCCl)n1,inactive,–
O=C(O)C1(C(=O)Nc2ccc(Cl)cc2Cl)CC1,inactive,–
CCOC(=O)C(C)Oc1ccc(Oc2cnc3cc(Cl)ccc3n2)cc1 (stereo not given),inactive,–
OB(O)O,inactive,–
CCCCCCC(C)OC(=O)COc1nc(F)c(Cl)c(N)c1Cl (stereo not given),inactive,–
CN(C)C(=O)Nc1ccc(Cl)c(Cl)c1,–,3.05 µM (active)
O=C(Nc1ccc([N+](=O)[O-])cc1Cl)c1cc(Cl)ccc1O,–,0.163 µM (active)
CCCCC(CC)CN1C(=O)C2C3C=CC(C3)C2C1=O (stereo not given),inactive,–
CCN(CC)C(=O)c1cccc(C)c1,inactive,–
c1ccc2[nH]c(-c3cscn3)nc2c1,–,5.82 µM (active)
COC(=O)CSc1cc(N=c2sc(=O)n3n2CCCC3)c(F)cc1Cl,inactive,–
CCCOC(=O)c1ccc(C(=O)OCCC)nc1,inactive,–
CC(C)(c1ccc(O)cc1)c1ccc(O)cc1,inactive,–
COCCO,inactive,–
CCCCC(CC)COC(=O)c1ccccc1C(=O)O (stereo not given),inactive,–
CCCCOCCOCCOCc1cc2c(cc1CCC)OCO2,–,5.75 µM (active)
CCCOC(=O)NCCCN(C)C,inactive,–
COC(=O)c1ccccc1S(=O)(=O)NC(=O)Nc1nc(OC(F)F)cc(OC(F)F)n1,inactive,–
